Shown is part of a subset that was picked to be rich in hits.
IkB sig inh – IkB pathway inhibition in ABC-DLBCL cells; 110,000 compounds, 0.04% hits; Potency, µM (titrated, usually from 57.1 µM), inactives show at the top dose IkBa stabilization activation; ABC-DLBCL IkBa-CBG/CBR dual luciferase ratio, 4 h; response scale: scaled: untreated 0%, proteasome inhibitor 100%; active means well fitted curve in the direction sought with a large enough effect in the signal ratio, not every such curve was filed as active; inconclusive means small, poorly fitted or top-dose-only effect, or a change in a side signal; the % refers to the signal ratio;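 further: potency means the concentration at half of the fitted maximal effect; the direction sought is a rising ratio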
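Luminescence ratio of IκBα-fused green versus native red beetle luciferase in OCI-Ly3 cells, 4 h post-doxycycline with compound; red signal alone, scaled from basal (0%) to zero light (-100%), flagged nonspecific or cytotoxic effects.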
GFP derepression – derepresses silenced GFP locus in mouse C127i cells; mouse C127i GFP locus derepression, cytometry, 30 h; Potency, µM (series often up to 46.1 µM), for inactives: top-dose GFP derepression (activation); 68,000 compounds, 0.09% hits; AID 597; further: % of control where 0% means no effect
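Locus derepression in mouse mammary C127i cells whose integrated CMV-GFP reporter is normally silent; GFP expression after 30 h compound treatment was quantified by counting fluorescent cells.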
CRE-bla Fsk – alters forskolin-stimulated CRE reporter signaling in CHO cells; Potency, µM (series often up to 38.2 µM), inactives show at the top dose activity change, negative = inhibition, usual class: activators; CHO CRE-bla reporter (cAMP response element driving beta-lactamase), forskolin EC10, beta-lactamase ratio; AID 662; 71,000 compounds, 2.5% hits; active means well fitted activation curve with a large enough effect in the signal ratio, with a control signal flat, not every such curve was filed as active; inconclusive means small, poorly fitted or top-dose-only effect, or effect the other way, or a change in a side signal; the % refers to the signal ratio; further: potency means the concentration at half of the fitted maximal effect; % of control where 0% means no effect
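AC50 values, positive or negative, reflect shifts in EC10 NKH 477-induced CRE-bla reporter activity in CHO cells. Incubation lasted 3 h at 37 °C before CCF4 substrate (2 h, room temperature) and ratiometric 460/530 nm reading.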
HBB splicing – alters splicing of the hemoglobin beta chain. 65,000 compounds, 0.06% hits. Potency, µM (highest dose often 46.1 µM), for inactives: top-dose activation, actives largely listed as activators. HBB splicing reporter cell assay, activation; EGFP reporter with mutant IVS2-654 intron; response scale: normalised to 500 nM splice-correcting PNA; further: potency means the concentration at half of the fitted maximal effect; 0% is about no effect
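HeLa cells stably expressing EGFP interrupted by mutant beta-globin intron 2 (IVS2-654), 500/well in 2% FCS. Treated with compound for 2 days at 37C. Splicing correction scored as total well GFP intensity (488 nm excitation, 500-520 nm emission); 500 nM antisense PNA served as control.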
ERK AVP inh – vasopressin-driven ERK pathway inhibition | HEK293-V1b, vasopressin-stimulated pERK AlphaScreen | Potency, µM (series often up to 57.5 µM), without a hit: at the top dose activity, negative = inhibition, most hits filed as inhibitors | 72,000 compounds, 0.99% hits | AID 995; further: potency means the concentration at half of the fitted maximal effect; on the % scale 0 is the no-effect control and ±100 the full control effect; nearly all actives have a fitted effect of over 55% in size
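Overnight-seeded V1b-HEK293 cells in 1% FBS got compound, then vasopressin (25 nM final, 5 min, 37C), then lysis buffer. AlphaScreen detection of phospho-ERK; activity normalized to basal and full-stimulation controls.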
The depositor's hits bear a star; ? = inconclusive; nt = no result given; [ ] = remark or other dose. Unless noted, the call rests on the fitted dose curve; in most records, active means well fitted curve in the direction sought with a large enough effect; inconclusive means small, poorly fitted or top-dose-only effect, or another doubt; inactive means no such curve, though single readings can be large; an effect the other way counts as inactive or inconclusive.

SMILES	IkB sig inh	GFP derepression	CRE-bla Fsk	HBB splicing	ERK AVP inh
COc1cc2c(cc1OC)C(=O)N(C)CC2	0%[11.4 µM]	-2%[9.22 µM]	16µM*	nt	-20%
Cc1cccc(CNc2ncnc3ccc(-c4ccccc4CN(C)C)cc23)c1	0%[11.4 µM]	3%[9.22 µM]	-15%	-1%	18%
COCC(=O)O[C@]1(CCN(C)CCCc2nc3ccccc3[nH]2)CCc2cc(F)ccc2[C@@H]1C(C)C	-15%	2%	-12%	0%	20µM*
Brc1ccc2[nH]c3nc(SCCN4CCOCC4)nnc3c2c1	0%	0%	2.5µM*	-1%	-11%
CN(C)c1ncc2nc(CCc3ccccc3)c(=O)n(CCC#N)c2n1	-3%[11.4 µM]	-3%[9.22 µM]	4µM*	0%	-11%
CCOc1cc(N2CCOCC2)c(OCC)cc1NC(=O)c1nc2nc(C)cc(C)n2n1	-1%	-2%	5µM*	0%[57.5 µM]	-9%
CN(C)c1ncc2nc(-c3ccc(Cl)cc3)c(=O)n(C[C@H]3CCCO3)c2n1	2%[11.4 µM]	0%[9.22 µM]	4µM*	1%	6%
CC[C@H](CC[C@@H](C)C1CC[C@H]2[C@@H]3CC=C4C[C@@H](O)CC[C@]4(C)[C@H]3CC[C@]12C)C(C)C (some centres not stated)	nt	nt	nt	nt	0%
COc1cc(CNc2ccc(C)c(C)c2)cc(OC)c1OC	-1%	2%	6%	-2%[9.22 µM]	40µM*
CC(=O)Nc1ccc(S(=O)(=O)Nc2cccc(-c3ccc(N4CCCCCC4)nn3)c2)cc1	0%	nt	nt	nt	nt
Cc1nc(N2CCN(c3ccccc3)CC2)c2c3c(sc2n1)CCC3	?	2%	4µM*	-6%	0%
CC(=O)c1ccc(NC(=O)c2cc(C)nc3c2c(C)nn3-c2ccc(C)cc2)cc1	1%	nt	nt	nt	nt
[O-][n+]1onc2c1CCC1N(O)C(c3ccccc3)CC21O (configuration not stated)	-1%	3%	3.2µM*	0%	-6%
Cc1cccc(CNc2nc(-c3ccc4c(c3)OCO4)nc3ccccc23)c1	12%[11.4 µM]	3%[9.22 µM]	27%	-1%	?
COc1ccccc1-c1nnc2sc(-c3ccc(N(C)C)cc3)nn12	-2%	3%	0.4µM*	1%	1%
C#CCNc1nc(CC)nc2c1nnn2Cc1ccccc1F	-1%	-1%	10µM*	nt	1%
Cc1cc(C)c(NC(=O)Cc2ccc(-n3c(C)nc4cccnc43)cc2)c(C)c1	0%	nt	nt	nt	nt
COc1cc(-c2nnc(COc3ccc4ccccc4c3)o2)cc(OC)c1OC	?	?	0.13µM*	0%[0.0738 µM]	?
COc1ccc(OC)c(-c2cc(C(=O)Nc3c(C)nn(Cc4ccccc4C)c3C)no2)c1	2%	0%	3.2µM*	-1%	25%
CCc1ccc(S(=O)(=O)Nc2ccc3c(c2)n(C)c(=O)c(=O)n3C)cc1	0%	nt	nt	nt	nt
CCOC(=O)c1[nH]c(C)c(C(=O)OCCN2C(=O)c3ccccc3C2=O)c1C	0%	3%	2.5µM*	0%[57.5 µM]	13%
COc1ccc(CN(Cc2cc3cc4c(cc3[nH]c2=O)OCO4)C(=O)NC2CCCCC2)cc1	1%	4%	10µM*	0%[57.5 µM]	?
CCOC(=O)N1CCN(C(=O)c2ccc3c(=O)n(Cc4ccccc4)c(=S)[nH]c3c2)CC1	?	-1%	?	3%	?
Cc1cc(C)n(CCc2nc3c4ccccc4nc(N4CCN(c5ccccc5)CC4)n3n2)n1	0%	nt	nt	nt	nt
CN1CCN(c2ncc3nc(-c4ccccc4)c(=O)n(C4CC4)c3n2)CC1	-4%[11.4 µM]	-6%[9.22 µM]	?	1%	10%
SMILES	IkB sig inh	GFP derepression	CRE-bla Fsk	HBB splicing	ERK AVP inh
CCn1c(=NC(=O)c2ccc3c(c2)OCCO3)sc2c(C)ccc(OC)c21	-2%	nt	nt	nt	nt
CCOc1ccccc1Nc1nc2ccccc2n2cnnc12	0%	-3%	?	-1%	-6%
CN(C)c1ccc(-c2nc3ccccc3n2C)cc1	?	-1%	-3%	-1%	-25%
Cc1ccc(OC(=O)c2cc(-c3ccccc3)nc3ccc(C)cc23)cc1	6%	nt	nt	nt	nt
CCOC(=O)c1cc(S(=O)(=O)Nc2cc(OC)ccc2OC)[nH]n1	0%	nt	nt	nt	nt
O=C1[C@H]2[C@H]3[C@H](O)[C@H](O)C/C(=N/OCc4ccccc4)[C@@H]3CC[C@@H]2C(=O)N1Cc1ccccc1	nt	nt	nt	2%[9.22 µM]	0%[11.5 µM]
COc1ccc(-c2nc(SC)n(C)c(=O)c2C#N)cc1OC	-2%	2%	?	1%	?
Cc1noc(C)c1CSCC(=O)N1CCN(c2ccc(F)cc2)CC1	?	0%	0%	-1%	14%
Cn1c(=O)n(C)c2cc(NS(=O)(=O)c3ccc4c(c3)CCCC4)ccc21	7.9µM*	10%	?	-2%	-7%
CN(C)c1ccc(CNC(=O)c2ccc(Cn3c(=O)c4cccn4c4cccnc43)cc2)cc1	0%	nt	nt	nt	nt
Nc1nc2c(nc(Br)n2C2CC(O)C(CO)O2)c(=O)[nH]1 (configuration not stated)	nt	nt	nt	nt	8%
FC(F)(F)c1cccc(-c2noc(-c3cc(-c4ccccc4)c(C(F)(F)F)s3)n2)c1	nt	nt	nt	1%	13%
CCc1nc(N2CCN(C(=O)c3ccco3)CC2)c2oc3ccccc3c2n1	?	2%	3.2µM*	1%[57.5 µM]	?
COc1cccc(Nc2ncc3nc(C)c(=O)n(C[C@H]4CCCO4)c3n2)c1	-4%[11.4 µM]	8%[9.22 µM]	2.5µM*	0%	-2%
COc1cccc2[nH]c3c(N4CCC(C)CC4)ncnc3c12	-5%	-2%	4µM*	3%[57.5 µM]	-19%
Cc1scc(C(=O)N2CCN(S(C)(=O)=O)CC2)c1-c1ccccc1	2%	2%	-3%	-1%	-3%
Cn1nc(-c2ccc(Cl)cc2)c2cc(C(=O)NCC3CCCO3)sc21 (configuration not stated)	?	nt	5µM*	-1%	?
Cc1cc2n(n1)C(c1ccccc1Cl)Nc1ccccc1-2 (configuration not stated)	-2%	1%	13µM*	1%	-23%
COc1cc(-c2nnc(SCc3ccccc3Cl)o2)cc(OC)c1OC	5%	1%	4µM*	-6%	9%
COc1cccc(N2CCN(C(=O)c3ccc4nc(N5CCCCC5)sc4c3)CC2)c1	?	7%	2%	0%	25µM*
Cc1cccn2c(=O)c3cc(C#N)c(=O)n(Cc4cccnc4)c3nc12	1%	4%	6.3µM*	-1%[57.5 µM]	-18%
Cc1nc(NC2CCCCC2)c2nc(-c3ccccc3)n(CCCN(C)C)c2n1	nt	nt	-1%	-1%	6%
O=C(Nc1nc2c(Cl)cccc2s1)c1ccc(Br)o1	?	-2%	-1%	4%[1.84 µM]	25µM*
CN(C)c1ncc2nc(-c3ccc(Cl)cc3)c(=O)n(C)c2n1	-3%[11.4 µM]	0%[9.22 µM]	2.5µM*	1%	-8%
Cc1nc(N2CCOCC2)c2cc(-c3ccccc3)sc2n1	-1%	2%	?	-10%	16µM*
COc1cc(-c2nnc(SCC(=O)N3CCCC3)o2)cc(OC)c1OC	1%	-1%	?	0%	-16%
CCOC(=O)CSc1n[nH]c(-c2ccco2)n1	-1%	nt	-3%	0%	-5%
Cc1cccc(-c2cc3nc4c(c(N5CCCC(O)C5)n3n2)CCC4)c1 (configuration not stated)	?	-2%	13µM*	0%[57.5 µM]	20%

Compound activity from PubChem.
